According to PubChem BioAssay:
“And” between values parts separate entries of the source, which are not always exact repeats. Equal values may be shown once. The source made the active and inactive calls. Unless noted, how the calls were made is not given here.

Legend:
[1] = HepG2 liver cancer cell viability effects, profiling panel, resazurin fluorescence, 24 h, PK04 Diversity Set (AID 1172); settings: higher = more signal; further: test concentration not given here
[2] = basal S. cerevisiae growth modulation, no modifier, primary screen, OD600, strain BY4716, 24 h, basal condition (AID 1173); settings: OD600, 24 h, higher = more signal, called active from +8 up or from −8 down
[3] = MM1S myeloma cell viability, profiling panel, resazurin fluorescence, basal, 24 h, PK04 Diversity Set (AID 1174); settings: higher = more signal, called active from +8 up or from −8 down;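 further: MM1S multiple myeloma cell line; test concentration not given here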
[4] = target: Dihydroorotate dehydrogenase (quinone), mitochondrial (Plasmodium falciparum (isolate 3D7)) (UniProt Q08210); assay: PfDHODH enzyme inhibitors, primary screen, biochemical, C-terminal His tag, absorbance 600 nm (AID 1175); settings: DCIP absorbance 600 nm, higher = more signal, called active from +8 up or from −8 down;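 further: recombinant parasite enzyme with a five histidine tag at its C terminus; test concentration not given here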
Sequence of Dihydroorotate dehydrogenase (quinone), mitochondrial (Plasmodium falciparum (isolate 3D7)) (Q08210 whole entry, looked up): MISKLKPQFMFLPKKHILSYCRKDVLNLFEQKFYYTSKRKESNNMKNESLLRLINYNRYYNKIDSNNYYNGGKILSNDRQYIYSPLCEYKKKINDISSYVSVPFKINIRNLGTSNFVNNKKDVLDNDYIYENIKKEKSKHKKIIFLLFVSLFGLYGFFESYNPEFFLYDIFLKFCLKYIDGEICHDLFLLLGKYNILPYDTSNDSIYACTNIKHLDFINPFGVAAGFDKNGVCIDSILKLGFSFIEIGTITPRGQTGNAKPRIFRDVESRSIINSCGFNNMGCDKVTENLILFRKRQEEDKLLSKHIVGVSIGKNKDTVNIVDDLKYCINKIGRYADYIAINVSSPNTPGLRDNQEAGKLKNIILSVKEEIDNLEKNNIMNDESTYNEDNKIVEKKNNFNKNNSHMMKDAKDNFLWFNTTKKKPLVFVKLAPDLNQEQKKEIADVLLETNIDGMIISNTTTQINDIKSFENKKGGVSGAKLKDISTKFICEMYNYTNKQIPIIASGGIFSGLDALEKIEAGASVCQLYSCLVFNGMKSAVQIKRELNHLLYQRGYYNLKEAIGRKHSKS

[5] = P. aeruginosa biofilm formation inhibitors, primary screen, strain PAO1, LB-PBS medium, absorbance 600 nm (AID 1176); further: test concentration not given here; settings: P. aeruginosa PAO1 growth/biofilm, A600, 12 h; higher = more signal
[6] = S. cerevisiae RM11-1a growth modifiers, primary screen, strain RM11-1a, OD600, basal, 24 h (AID 1177); settings: OD600, 24 h, higher = more signal, called active from +8 up or from −8 down;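 further: cultures grown under basal conditions with no added stressor; test concentration not given here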
[7] = E. coli acrAB mutant growth effects, primary screen, E. coli filamentation inducers, strain DRC39, OD650, 24 h (AID 1178); settings: higher = more signal, called active from +8 up or from −8 down;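 further: growth measured as culture turbidity by optical density at 650 nm; test concentration not given here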
[8] = E. coli acrAB mutant growth effects, primary screen, E. coli filamentation inducers, strain DRC39, OD650, 48 h (AID 1179);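 further: screen aims at cell division blockers that make cells filament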; settings: E. coli DRC39 delta-acrAB growth, higher = more signal, called active from +8 up or from −8 down
[9] = RPMI8226 myeloma cell viability, profiling panel, resazurin fluorescence, basal, 24 h, PK04 Diversity Set (AID 1180); settings: higher = more signal;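 further: RPMI8826 multiple myeloma cell line at 5000 cells per well; test concentration not given here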
[10] = target: E3 ubiquitin-protein ligase XIAP (Homo sapiens) (UniProt P98170); assay: XIAP binders, primary screen, biophysical, small-molecule microarray, fluorescence 635 nm (AID 1181); settings: small-molecule microarray binding, higher = more signal;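 further: score merges 667 nm emission and signal to noise over triplicate slides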
Sequence of E3 ubiquitin-protein ligase XIAP (Homo sapiens) (P98170 whole entry, looked up): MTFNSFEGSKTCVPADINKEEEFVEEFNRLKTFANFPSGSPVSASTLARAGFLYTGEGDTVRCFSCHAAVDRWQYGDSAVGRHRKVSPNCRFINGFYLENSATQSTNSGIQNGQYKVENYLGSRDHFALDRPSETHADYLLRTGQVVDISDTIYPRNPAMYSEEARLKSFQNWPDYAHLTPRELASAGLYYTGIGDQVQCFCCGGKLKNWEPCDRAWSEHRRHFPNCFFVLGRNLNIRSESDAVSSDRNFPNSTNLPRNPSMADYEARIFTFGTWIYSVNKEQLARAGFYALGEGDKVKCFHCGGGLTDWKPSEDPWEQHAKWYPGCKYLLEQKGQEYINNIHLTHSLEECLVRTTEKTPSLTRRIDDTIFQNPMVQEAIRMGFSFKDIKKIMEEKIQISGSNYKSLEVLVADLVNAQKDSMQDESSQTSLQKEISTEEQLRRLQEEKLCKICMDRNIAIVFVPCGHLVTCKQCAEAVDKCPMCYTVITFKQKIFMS

Row | SMILES | z-score [1] | z-score [2] | z-score [3] | composite z-score [4] | z-score [5] | z-score [6] | z-score [7] | z-score [8] | z-score [9] | composite z-score [10]
1 | C=CCN(C(=O)C(c1cccs1)N(CCOCCO)C(=O)/C=C\C(=O)O)c1ccc(OC)cc1 (stereo not given) | 0.591 and 0.232 | -1.32 (inactive) and -1.58 (inactive) | 0.0173 (inactive) and 0.605 (inactive) | -1.05 (inactive) and -2.65 (inactive) | 1.07 (inactive) | -1.64 (inactive) and -1.09 (inactive) | 0.997 (inactive) and 1.72 (inactive) | 1.21 (inactive) and 2 (inactive) | 1.25 and 0.952 | 0.336 and -0.325
2 | C=CC[C@@H](O)c1ccc(O)c(F)c1 | -0.0101 and 0.942 | -0.898 (inactive) and -2.97 (inactive) | -0.87 (inactive) and 1.56 (inactive) | 0.672 (inactive) and -0.585 (inactive) | 0.671 (inactive) | 0.912 (inactive) and -1.83 (inactive) | -0.046 (inactive) and 1.79 (inactive) | -0.248 (inactive) and 1.06 (inactive) | -0.511 and 0.864 | -0.0884 and -0.042
3 | C=CCN(Cc1ccccc1)C(=O)C1N(c2c(Cl)cccc2CO)C(=O)C2C(C(=O)O)C3C=CC21O3 (stereo not given) | 0.753 and -0.367 | -2.14 (inactive) and -0.245 (inactive) | 1.33 (inactive) and -0.324 (inactive) | -0.33 (inactive) and 0.994 (inactive) | -0.236 (inactive) and -0.329 (inactive) | -3.44 (inactive) and 0.92 (inactive) | 2.24 (inactive) and -0.745 (inactive) | 2.55 (inactive) and -0.89 (inactive) | 0.565 and -0.662 | 0.0379 and -0.051
4 | COc1ccc(-c2ccc3c(n2)CCCN3CC(O)CN2CCCc3nc(-c4ccc(Br)cc4)ccc32)cc1 (stereo not given) | -0.721 and 0.465 | -4.64 (inactive) and -1.56 (inactive) | -0.791 (inactive) and -0.334 (inactive) | 0.0106 (inactive) and 0.0126 (inactive) | -0.139 (inactive) and -0.245 (inactive) | 0.665 (inactive) and 0.0647 (inactive) | 0.336 (inactive) and 0.725 (inactive) | 0.191 (inactive) and 0.761 (inactive) | -0.286 and -0.439 | 1.04 and 0.94
5 | CC[C@@H]1C(Sc2ccccc2)C(C(=O)O)[C@H](c2ccc(C)cc2)N1S(=O)(=O)c1ccc(C)cc1 (stereo not given in full) | -0.706 and -0.917 | -0.28 (inactive) and -1.3 (inactive) | -0.567 (inactive) and 0.0522 (inactive) | 0.0392 (inactive) and -0.581 (inactive) | 0.133 (inactive) and 0.257 (inactive) | -0.112 (inactive) and -1.09 (inactive) | -0.604 (inactive) and -0.627 (inactive) | -0.106 (inactive) and 0.575 (inactive) | -1.17 and -0.637 | 0.287 and 0.382
6 | C=CCN(CCCC)C(=O)C(c1cccs1)N(CCOCCO)C(=O)/C=C\C(=O)O (stereo not given) | -0.313 and -1.09 | -0.8 (inactive) and 0.678 (inactive) | -0.0247 (inactive) and -0.0815 (inactive) | -1.49 (inactive) and -0.811 (inactive) | 0.0126 (inactive) and 0.177 (inactive) | -1.34 (inactive) and -1.13 (inactive) | 0.423 (inactive) and 0.0136 (inactive) | 0.629 (inactive) and 0.633 (inactive) | 0.0517 and 0.181 | -0.352 and -0.234
7 | C[C@@H](ON=C1[C@H]2CCn3c(=O)n(-c4ccccc4)c(=O)n3[C@H]2[C@H](O)[C@@H]2O[C@H]12)c1cn([C@H](CO)Cc2ccccc2)nn1 | -1.08 | 0.394 (inactive) | -1.42 (inactive) | -0.469 (inactive) | -0.525 (inactive) | 0.122 (inactive) | 0.777 (inactive) | 1.12 (inactive) | -1.65 | -0.0208
8 | C=CC[C@H](O)c1ccc(OCCO)cc1 | 0.116 and -0.551 | -1.47 (inactive) and -1.79 (inactive) | -0.567 (inactive) and -0.911 (inactive) | -0.364 (inactive) and -0.704 (inactive) | 0.225 (inactive) and -0.0818 (inactive) | -0.0329 (inactive) and -0.774 (inactive) | 0.375 (inactive) and -0.241 (inactive) | 0.333 (inactive) and -0.405 (inactive) | -0.535 and 0.0681 | 0.0697 and -0.152
9 | COCn1c2ccccc2c2nnc(C(C)=O)nc21 | -0.159 and -0.565 | -1.93 (inactive) and -2 (inactive) | -0.0104 (inactive) and 0.0255 (inactive) | -2.39 (inactive) and -2.01 (inactive) | -0.907 (inactive) and -0.576 (inactive) | 0.204 (inactive) and -0.16 (inactive) | -1.12 (inactive) and -1.17 (inactive) | -1.07 (inactive) and -1.34 (inactive) | -0.261 and -0.35 | -0.0095 and -0.065
10 | CCOC(=O)c1ccc(NC(=O)O[C@H]2[C@H](OC(=O)Nc3ccccc3)[C@H](OC(=O)Nc3ccccc3)[C@@H](OC)O[C@@H]2CO)cc1 | -1.03 and -1.82 | 0.645 (inactive) and -0.301 (inactive) | -1.75 (inactive) and -3.01 (inactive) | -0.299 (inactive) and -0.597 (inactive) | 2.37 (inactive) and 1.74 (inactive) | 2.14 (inactive) and 0.971 (inactive) | -0.468 (inactive) and 0.363 (inactive) | 0.496 (inactive) and -0.189 (inactive) | -1.53 and -2.7 | 0.23 and 0.108
11 | CON(C)C(=O)c1nnc2c3ccccc3n(S(=O)(=O)c3ccc(C)cc3)c2n1 | -0.311 and -0.466 | -0.148 (inactive) and -0.378 (inactive) | -0.125 (inactive) and -0.498 (inactive) | 0.354 (inactive) and -0.588 (inactive) | -0.446 (inactive) and 0.757 (inactive) | -0.469 (inactive) and -0.226 (inactive) | -0.339 (inactive) and 0.046 (inactive) | -0.512 (inactive) and -0.404 (inactive) | -0.691 and -0.232 | -0.146 and 0.687
12 | CC(=O)OC[C@H]1O[C@H](C#CC(C)(C)C)C=C[C@@H]1OC(C)=O | -0.374 | -0.854 (inactive) | -0.756 (inactive) | -0.187 (inactive) | -0.151 (inactive) | -0.066 (inactive) | 0.545 (inactive) | 0.221 (inactive) | -0.26 | 0.0237
13 | C=CCN(CCCC)C(=O)C1N(c2c(Cl)cccc2CO)C(=O)C2C(C(=O)O)C3C=CC21O3 (stereo not given) | -0.757 and -0.248 | 0.187 (inactive) and -0.602 (inactive) | -1.9 (inactive) and -0.645 (inactive) | 0.82 (inactive) and -0.536 (inactive) | -0.261 (inactive) and 0.497 (inactive) | 0.561 (inactive) and 0.143 (inactive) | -0.964 (inactive) and 0.22 (inactive) | -0.881 (inactive) and -0.0006 (inactive) | -0.813 and -0.285 | -0.0599 and 0.425
14 | CCC[C@@H]1C[C@@]1(CCC)[C@@H](NC(=O)c1ccc(-c2ccccc2)cc1)c1cccc(Cl)c1 | 0.791 and 0.395 | 0.0143 (inactive) and 1.49 (inactive) | -0.0393 (inactive) and -0.312 (inactive) | -0.824 (inactive) and 0.499 (inactive) | 1 (inactive) and 0.343 (inactive) | 0.38 (inactive) and 1.47 (inactive) | -0.505 (inactive) and -0.336 (inactive) | -0.61 (inactive) and -0.0929 (inactive) | 0.889 and -0.275 | -0.0305 and 0.0623
15 | C=CCN(C(=O)C1N(c2c(Cl)cccc2CO)C(=O)C2C(C(=O)O)C3C=CC21O3)C(C)(C)C (stereo not given) | 0.0972 and 0.393 | 0.134 (inactive) and -0.493 (inactive) | -0.0453 (inactive) and 1.02 (inactive) | -0.395 (inactive) and -0.725 (inactive) | -0.497 (inactive) and 0.053 (inactive) | 0.42 (inactive) and -1.92 (inactive) | 0.0114 (inactive) and 1.34 (inactive) | -0.228 (inactive) and 1.65 (inactive) | -0.338 and 0.957 | -0.217 and -0.113
16 | CC(C)OC(=O)C=C1C[C@@H](c2ccccc2)O[C@@H](c2ccccc2)O1 | 0.0904 and -0.562 | -1.21 (inactive) and -0.385 (inactive) | 0.468 (inactive) and -3.15 (inactive) | -0.125 (inactive) and -1.68 (inactive) | 0.533 (inactive) and 0.394 (inactive) | 0.306 (inactive) and 0.904 (inactive) | -0.65 (inactive) and -0.601 (inactive) | 0.945 (inactive) and 0.907 (inactive) | 1.54 and -2.33 | -0.13 and 0.013
17 | COC(=O)C1=C(C)N(Cc2ccccc2)C2=C3C(=O)N(C)C(=O)[C@@H]3[C@@](O)(C(=O)OC)C(=O)N2[C@@H]1c1ccccc1 | 0.498 and -1.16 | -0.816 (inactive) and -1.23 (inactive) | 0.92 (inactive) and -0.281 (inactive) | -0.105 (inactive) and -0.613 (inactive) | -0.27 (inactive) and 0.0039 (inactive) | -0.544 (inactive) and -2.42 (inactive) | 0.448 (inactive) and -0.0247 (inactive) | 0.275 (inactive) and 0.0957 (inactive) | 0.922 and -0.377 | -0.0622 and -0.0848
